High-throughput results: PubChem BioAssay, several laboratories
PGE2 EP2 inh: EP2 receptor (human) inhibition. P43116. C6 glioma cells expressing human EP2, cAMP TR-FRET; cells stimulated with saturating PGE2. inhibition, % at 25 µM. 0.52% of 260,000 active. AID 1422;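 active = percent inhibition above 40 after rounding to a whole number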;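 also: rat C6 glioma host cells with rolipram phosphodiesterase inhibitor present; the protocol text gives 20 µM as final concentration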
Target sequence (P43116 whole entry, looked up): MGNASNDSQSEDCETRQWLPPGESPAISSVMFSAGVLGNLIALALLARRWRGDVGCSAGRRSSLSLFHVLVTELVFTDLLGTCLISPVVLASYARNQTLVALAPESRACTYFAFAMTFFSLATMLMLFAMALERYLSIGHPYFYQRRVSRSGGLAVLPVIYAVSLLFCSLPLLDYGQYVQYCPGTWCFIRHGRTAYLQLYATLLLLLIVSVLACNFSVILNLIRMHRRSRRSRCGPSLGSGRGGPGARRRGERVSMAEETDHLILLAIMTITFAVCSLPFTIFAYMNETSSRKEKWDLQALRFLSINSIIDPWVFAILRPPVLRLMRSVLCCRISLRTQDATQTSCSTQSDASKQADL
Furin inhibitor: human furin inhibition. P09958. 0.061% of 220,000 active. inhibition, % at 20 µM or 30 µM. purified furin, fluorogenic substrate cleavage; in the data active = inhibition above about 25%
p47phox inh: inhibitors of human p47phox binding; p47phox/p22phox peptide binding, fluorescence polarization, 2 h; AID 1274; P14598; inhibition, % at 24.7 µM; 0.53% of 220,000 active;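 active = inhibition above about 30%, limit read from the data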
Wee1 stabilizer: blocks degradation of human Wee1 kinase | P30291 | HeLa Luc-Wee1K328M stability, luciferase luminescence; 100% = proteasome inhibitor MG132 effect | reporter increase, % at 5 µM | 1.2% of 220,000 active | AID 1321;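 active = activation above the mean of all tested compounds plus 3 SD, set per screening run, cut at about 8.8% in these data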;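 also: cells exposed to compound for 20 h before luminescence read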
EP2 modulator: EP2 receptor (human) modulation; EP2-expressing cells, cAMP HTRF FRET, PGE2 co-stimulation; P43116; induction, % at 25 µM; 0.83% of 260,000 active;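 active = compounds whose cAMP rise, as percent of the full-agonist control response, exceeds 60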;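 also: rat C6 glioma line stably carrying human EP2 under a CMV promoter; the protocol text gives 20 µM as final concentration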
HSV augment: increases HSV replication in cells; AID 1956; 0.005% of 220,000 active; HSV replication augmentation in cells, fold increase; maximum fold increase; in the data active = maximum fold increase above about 1.5; tested in PC3 cells
Each line names hits and unclear results; the compound was inactive in the other large screens. Shown are actives, neighbours in structure and some others; about 2.8% of the full set was active somewhere.

COc1ccc(NC(=O)c2ncoc2-c2ccc(F)cc2)cn1	none (no result: PGE2 EP2 inh, Furin inhibitor, p47phox inh, Wee1 stabilizer, HSV augment)
Cc1cc(OC2CCCCC2)nc(NCc2ccccc2)n1	EP2 modulator 66.0
CCSc1ncnc2c(-c3ccc(OC)cc3)nsc12	none (no result: Furin inhibitor, p47phox inh, Wee1 stabilizer, HSV augment)
CCCc1nc2ccc(NC(=O)NCCC(=O)OCC)cc2c(=O)n1Cc1cccc(Cl)c1	Wee1 stabilizer 17
Cc1ccc2nc(N3CCN(c4cccc(C)c4C)CC3)c3nnnn3c2c1	Wee1 stabilizer 10
COc1cc(NS(=O)(=O)c2ccc(NC(=S)NC(=O)c3sc4ccccc4c3Cl)cc2)ncn1	PGE2 EP2 inh 52
OC1(c2ccccc2F)CCN(Cc2cnc(N3CCCCC3)nc2)CC1	none (no result: Furin inhibitor, p47phox inh, Wee1 stabilizer, HSV augment)
O=c1[nH]ncc(NCc2cccnc2)c1Cl	none (no result: Furin inhibitor, p47phox inh, Wee1 stabilizer, HSV augment)
CCn1c(=O)cc(OCC(=O)NCCCN2CC(C)CC(C)C2)c2ccccc21 (centres undefined)	p47phox inh 68
O=Cc1cccc(OC(=O)c2ccc(Cl)cc2Cl)c1	EP2 modulator 64
CC1=C(CC[C@H](C)CO)O[C@@H]2C[C@@H]3[C@H]4CC[C@H]5C[C@@H](O)CC[C@]5(C)[C@@H]4CC(=O)[C@@]3(C)[C@H]12	PGE2 EP2 inh 65 (no result: Furin inhibitor, p47phox inh, Wee1 stabilizer, HSV augment)
COc1cc(NS(=O)(=O)c2ccc(NC(=S)NC(=O)c3ccc(F)cc3)cc2)nc(OC)n1	PGE2 EP2 inh 59 (no result: Furin inhibitor, p47phox inh, Wee1 stabilizer, HSV augment)
COc1ccc(NC(=O)c2cc3c(-c4ccc(OC)c(OC)c4)nn(C)c3s2)cc1OC	PGE2 EP2 inh 43
CCC(C)NC(=O)c1cnn2c1NC(c1cccc(OC)c1)CC2C(F)(F)F (centres undefined)	none (no result: Furin inhibitor, p47phox inh, Wee1 stabilizer, HSV augment)
C#CCOCCOCCOCCNc1nc(N2CCN(C(=O)[C@H](Cc3cc4ccccc4[nH]3)n3cc([C@@H](N)C(C)CC)nn3)CC2)nc(N2CCN(C(=O)[C@H](Cc3cc4ccccc4[nH]3)n3cc([C@@H](N)Cc4ccc(O)cc4)nn3)CC2)n1 (some centres undefined)	p47phox inh 79.4 (no result: PGE2 EP2 inh, HSV augment)
CCN1C(=O)c2cccc3c(NC(=O)C(C)(C)C)ccc1c23	PGE2 EP2 inh 50
O=C(N/N=C/c1cn(-c2cccs2)nc1-c1ccccc1)c1ccc(O)cc1	PGE2 EP2 inh 42
CCc1nc(Cl)c(C#N)c2c1CSC(C)(C)C2	none
CCOc1ccc2nc(COC(=O)c3cccs3)c(C(C)=O)[n+]([O-])c2c1	none
Cc1ccc(NC(=O)c2ccc(Cl)c(N3C(=O)C=CC3=O)c2)cc1	PGE2 EP2 inh 125
CN(C)CCCNS(=O)(=O)c1ccc(N2CCC(c3ccc(Cl)cc3)=N2)cc1	p47phox inh 41
O=C(NC(=S)Nc1ccc2cn[nH]c2c1)c1ccccc1	none
CCc1nn(CC(=O)OC(C)C)c(=O)c2cc3ccsc3n12	none (no result: PGE2 EP2 inh, Furin inhibitor, p47phox inh, Wee1 stabilizer, HSV augment)
CCCN1C(=O)SC(CC(=O)O)C1=O (centres undefined)	none (no result: Furin inhibitor, p47phox inh, Wee1 stabilizer, HSV augment)
Cc1ccc(C(=O)CSc2nc(C)cc(SCC(=O)N3CCOCC3)n2)cc1	none (no result: Furin inhibitor, p47phox inh, Wee1 stabilizer, HSV augment)
Cc1nc(-c2ccccc2)[nH]c(=O)c1Oc1ccc(Cl)cc1Cl	none
COc1cc(NCCCCCCCN)c2ncccc2c1	p47phox inh 34
CC(C)Cn1c(-c2cccs2)nc2nc3ccccc3nc21	none
COc1ccc2cc1Oc1ccc(cc1)C[C@H]1c3cc(c(OC)cc3CCN1C)Oc1c(OC)c(OC)cc3c1[C@@H](C2)N(C)CC3	PGE2 EP2 inh 59 (no result: Furin inhibitor, p47phox inh, Wee1 stabilizer, HSV augment)
Cc1ncsc1C(=O)Nc1nc2c(s1)CCCC2	none
COc1ccc2c(c1OC)CN(C)CCc1cc3c(cc1C(O)C2)OCO3 (centres undefined)	none
COc1cc(/C=C2/C(=O)NN(c3cccc(C)c3)C2=O)ccc1OC(=O)c1ccco1	PGE2 EP2 inh 41
NC(=O)COC(=O)c1c2c(nc3ccccc13)CCCCC2	none
Oc1ccc2ccccc2c1/C=C/c1ccc2c(Br)cc(Br)c(O)c2n1	PGE2 EP2 inh 42 (no result: Furin inhibitor, p47phox inh, Wee1 stabilizer, HSV augment)
CCn1c(SCC(=O)Nc2ccccc2C(=O)OC)nnc1-c1ccco1	none (no result: Furin inhibitor, p47phox inh, Wee1 stabilizer, HSV augment)
NS(=O)(=O)c1ccc(CCNS(=O)(=O)c2ccccc2)cc1	none
Cc1ccc(C)c(CN2CCNC2=O)c1	p47phox inh 137
CCOc1ccc(N/C=C/C(=O)c2ccc3ccccc3c2)c([N+](=O)[O-])c1	none
Cc1cc([N+](=O)[O-])nn1CC(=O)NCc1nc2ccccc2[nH]1	p47phox inh 41.2 (no result: HSV augment)
CCc1cccc(NC(=O)CSc2nc3ccccc3n2CC(=O)N2CCCC2)c1	none (no result: Furin inhibitor, p47phox inh, Wee1 stabilizer, HSV augment)
COc1cc(NC(=O)c2cc(Cl)nnc2Cl)cc(OC)c1OC	Wee1 stabilizer 10
Cc1ccc2nc(NCc3ccco3)c(C=NCc3ccco3)c(=O)n2c1	EP2 modulator 63
